Here are results for 40 molecules from PubChem BioAssay (EPA / NIEHS).

Activity calls are given as the source filed them. How the source made its calls: active means hit-call score of the fitted dose curve at least 0.9, where 1 is the maximum; inactive means score below 0.9.

Read-out in this test: CYP4A11 (gene 1579)
Description: LTEA_HepaRG_CYP4A11: Life Technologies and Expression Analysis (LTEA) Assay for CYP4A11 using HepaRG (AID 2283486). The note with it: mRNA level, 48 h; actives raise or lower the signal. How it is done: LTEA_HepaRG is a cell based, multiplexed-readout assay that uses HepaRG, a human liver cell line, with measurements taken at 48 hours after chemical dosing on a 96-well plate.LTEA_HepaRG_CYP4A11 is one of 102 assay component(s) measured in the LTEA HepaRG cell culture assay. It is a marker of NR mediated metabolism.Data from the assay component LTEA_HepaRG_CYP4A11 was analyzed into 1 endpoint. This assay endpoint, LTEA_HepaRG_CYP4A11, was analyzed with bidirectional fitting relative to DMSO as the negative control and baseline of activity. Using a type of inducible reporter, measures of mRNA induction for gain or loss-of-signal activity can be used to understand regulation of transcription factor activity. To generalize the intended target to other relatable targets, this assay endpoint is annotated to the cyp intended target family, where the subfamily is xenobiotic metabolism.
A total of 1060 chemcials from the ToxCast library were tested in eight-point concentration-response experiments. Cell culture and cytotoxicity assays were conducted at Thermo Fisher Scientific's Custom Services facility (Madison, WI). A single lot of human HepaRG cells (Thermo Fisher Scientific, Frederick, MD) was used for the cell culture experiments. 96-well format collagen type I coated plates of human HepaRG cells were prepared using established methods. Briefly, cryopreserved HepaRG cells were thawed, plated at a density of approximately 100,000 cells/well in HepaRG Thaw, Plate, and General Purpose media (HPRG770, Thermo Fisher Scientific), and incubated for 48 hours. 0.5% DMSO was selected as vehicle control to balance the requisite need of DMSO in HepaRG cultures to maintain differentiation (for example, baseline metabolism, proportions of hepatocytes vs. cholangiocytes), while enabling further hepatic receptor pathway activation (for example, PXR and CAR) in response to chemical exposure. 48 hours after plating, the culture medium was replaced with HepaRG Serum-Free Incudtion Media. Cells were exposed to each test chemical in duplicate and maintained in CO2 incubators for another 48 hours. Chemical plates were thawed to room temperature and 200x concentrations of treatment groups were prepared. 8-point conentration-reponse curves were made with the highest exposure at 100 uM, followed by half-log dilutions, all in 0.5% DMSO. Each test plate contained variouse controls, induction positive controls (1mM phenobarbital), cytotoxicity positive controls ([…] aflatoxin B1), vehicle controls (0.5% DMSO), and total lysis controls (0.5% DMSO). Cell morphology images were taken using an Essen IncuCyte FLR automated microscope, with six 96-well plates imaged in about 24 minutes. Images were captured and exported and JPEG files. Spent culture media was transfered to black-well plates for the LDH assay, and remaining media was sorted at -80 C for later use. Cells were treated with RLT buffer and frozen until shipped for gene expression analysis. Total RNA was isolated from the cell suspension in 75 uL of Buffer RLT (Qiagen, Germantown, MD 20874) by Quintiles/Expression Analysis (Durham, NC) using a custom isolation procedure. Total RNA from each plate well was transferred to a preamplification plate. Fluidigm's 96.96 Dynamic ArrayTM (Fluidigm, Amsterdam, the Netherlands) technology was used for gene expression analyses by quantitative reverse transcription polymerase chain reaction (qRT-PCR, performed by Quintiles/Expression Analysis, Durham, NC)89. Standard TaqManTM Assays (Applied Biosystems/ThermoFisher Scientific, Foster City, CA) were used to assess the expression of 93 genes selected based on their selectivity and sensitivity to important hepatic receptors known to be modulated by environmental chemicals; importance in human hepatocyte functionality; and hepatotoxicity. […]
On to `COC(=O)CCCC(=O)OC`, for which the molecule was classed as inactive. Consider `CCCCC(CC)COC(=O)CCCCCCCC(=O)OCC(CC)CCCC` (stereo not given), for which the outcome was inactive. Turning to `COc1ccc(OC(F)(F)F)cc1CN[C@H]1CCCN[C@H]1c1ccccc1`, the half-maximal activity concentration (AC50) – broadly, the midpoint of the concentration-response curve, whichever way the signal moves – is 9.12 µM (active). Turning to `CC1(C)C(=O)NC(=O)N1CO`, the molecule was called inactive. The same measure, in the same setting: with `C=CCCCCCCCCCCCC` the entry was “inactive”. Turning to `CC(C)c1cccc(C(C)C)c1`, the outcome was inactive.

With `CO[C@@H]1COCC[C@@H]1N[C@@H]1CC[C@@](C(=O)N2CCc3ncc(C(F)(F)F)cc3C2)(C(C)C)C1`, the molecule was classed as inactive. For `COC(=O)[C@H]1[C@H]2C[C@@H]3c4[nH]c5cc(OC)ccc5c4CCN3C[C@H]2C[C@@H](OC(=O)c2cc(OC)c(OC)c(OC)c2)[C@@H]1OC`, the AC50 was 48.8 µM (active). As to `CC(N)=O`, the molecule was called inactive. In the case of `CCc1cc(C2=C(C(=O)O)N(c3ccccc3C(F)(F)F)S(=O)(=O)c3ccccc32)cc2c1OCO2`, the concentration at half-maximal activity (AC50) was 39.7 µM (active).

Take `Cc1c(C)c2c(c(C)c1O)CCC(C)(COc1ccc(CC3SC(=O)NC3=O)cc1)O2` (stereo not given): the concentration at half-maximal activity (AC50) was 27.5 µM (active).

Regarding `O=Cc1ccccc1C=O`, the molecule was classed as inactive. Take `CCc1nc(N)nc(N)c1-c1ccc(Cl)cc1`: the AC50 was 64.2 µM (active). Turning to `O=NO`, the result was inactive.

As for `S=c1[nH]c2ccccc2s1`, the molecule was classed as inactive.

For the molecule `CC(C)NCC(O)c1ccc(O)c(O)c1` (stereo not given), the molecule was classed as inactive. In the case of `CCCCCCC(C=O)=Cc1ccccc1`, the molecule was classed as inactive. With `O=C1c2c(O)cccc2Cc2cccc(O)c21`, the call was inactive. Turning to `O=C1OC(c2ccc(O)cc2)(c2ccc(O)cc2)c2ccccc21`, the concentration at half-maximal activity (AC50) was 80.1 µM (active).

For `C/C=C/C=C/C(=O)O`, the outcome was inactive.

For the molecule `Cc1ccc(C(C)(C)C)c(O)c1`, the molecule was called inactive. Take `c1ccc2occc2c1`: the outcome was inactive. Regarding `O=C1CCCCC1`, the outcome was inactive. For the molecule `CC(=O)CC(c1ccccc1)c1c(O)c2ccccc2oc1=O` (stereo not given), the call was inactive. With `Cc1cc(Cc2ccc(N)c(C)c2)ccc1N`, the outcome was inactive.

For the molecule `CN(C)C(=O)NC1(c2ccccc2)CCN(CCC[C@]2(c3ccc(Cl)c(Cl)c3)CCCN(C(=O)c3ccccc3)C2)CC1`, the AC50 was 23.6 µM (active).

Regarding `C/C=C/c1ccc(OC)cc1`, the molecule was called inactive. On to `CC(=O)O[C@]1(C(C)=O)CC[C@H]2[C@@H]3C=C(Cl)C4=CC(=O)[C@@H]5C[C@@H]5[C@]4(C)[C@H]3CC[C@@]21C`, for which the molecule was called inactive. For `C#CC(O)C(CC)CCCC` (stereo not given), the molecule was classed as inactive.

On to `CS(=O)(=O)c1ccc([C@@H](C[C@H]2CCC(=O)C2)C(=O)Nc2cnccn2)cc1Cl`, for which the result was inactive. Same read-out and setting: to `O=C(Oc1ccccc1)c1cccc(C(=O)Oc2ccccc2)c1` belongs “inactive”.

Regarding `CCCCCCCCCC[N+](C)(C)[O-]`, the call was inactive. For `O=C1NC(=O)C(c2ccccc2)(c2ccccc2)N1`, the AC50 is 12.1 µM (active). Consider `OCC(O)CO`, for which the result was inactive.

`CCCC(=O)O`: the call was inactive. In the case of `CCCC[C@H]1CN(CC2CCOCC2)C(=O)OC12CCN(C1(C)CCN(C(=O)c3c(C)ncnc3C)CC1)CC2`, the molecule was called inactive. As for `Oc1ccc(O)cc1`, the molecule was classed as inactive. As to `NC1CCCCC1`, the result was inactive. Consider `CC(=O)OC1CC(C)OC(C)O1` (stereo not given), for which the result was inactive. Regarding `O=C(NS(=O)(=O)/C=C/c1cccs1)c1ccc(F)cc1Br`, the AC50 was 14.1 µM (active).
